# Sa ugtP lethal = growth inhibition of S. aureus ugtP deletion strain; 330,000 compounds, 0.54% hits; growth inhibition, % (no concentration beside the values); S. aureus RN4220 ugtP deletion, OD600 growth, 16 h; AID 1259309; in the data active means growth inhibition above about 68%;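 further: plate controls were untreated wells for no effect and antibiotic for full effect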
# RN4220 kill = kills Staphylococcus aureus RN4220; S. aureus RN4220 growth, OD600, 16 h; inhibition, % (test concentration not listed); 330,000 compounds, 0.33% hits; AID 1259311; in the data active means inhibition above about 85%;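 further: plate controls were untreated cells for no effect and reference antibiotic for full effect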
# BJeLR lethal = kills HRASV12-expressing BJeLR cells | inhibition, % (concentration not given with the values) | BJeLR (HRASV12) viability, CellTiter-Glo ATP luminescence, 48 h | 300,000 compounds, 0.17% hits; in the data active means inhibition above about 50%; inconclusive means no clear call, values can overlap the other calls
# SARS 3CLpro inh = SARS-CoV 3CLpro protease inhibition; 290,000 compounds, 0.14% hits; recombinant SARS-CoV 3CLpro, quenched FRET peptide cleavage; inhibition, % at 6 µM; AID 1706; in the data active means inhibition above about 12%
# PfHsp40 yeast = compounds rescuing yeast from Plasmodium falciparum HSP40 toxicity; S. cerevisiae expressing PfHsp40, growth rescue, ATP luminescence; growth rescue, % at 12.5 µM; 340,000 compounds, 0.68% hits; in the data active means growth rescue above about 28%, passing the limit was not always enough; inconclusive means no clear call, values can overlap the other calls;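 further: yeast W303a lacking pdr1 and pdr3 grown in galactose medium; growth measured after three days at 30 °C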
# An asterisk follows results filed as active; ? = inconclusive; . = no result shown. Rows were chosen to be rich in hits. Some 1.3% of all compounds tested hit in one or more screens of this group.
SMILES,Sa ugtP lethal,RN4220 kill,BJeLR lethal,SARS 3CLpro inh,PfHsp40 yeast
Oc1c(C(c2ccc(Cl)cc2)N2CCCC2)cc(Cl)c2cccnc12 (stereo unspecified),100*,100*,-11,-1,53*
Cc1nc(SCc2ccc(F)cc2)n[nH]1,1,0,-29,2,-1
COc1ccc(CC(=O)Nc2cc(Cl)ccc2C(=O)O)cc1,.,.,.,2,0
COc1ccccc1OCCNC(=O)c1ccc(C(C)(C)C)cc1,-3,4,3,.,1
O=C(c1ccc(Cl)cc1)N1CCN(c2ccc(F)cc2)CC1,4,3,-2,1,110*
O=C(Cn1c(=O)[nH]c2ccsc2c1=O)NC1CCCCC1,-1,-1,-3,-2,0
CCOC(=O)C1=C(C)N=C2c3ccccc3C(=O)C2C1c1ccc(Cl)cc1 (stereo unspecified),46,88*,7,1,0
C=CCNC(=S)NNC(=O)c1ccc(OCCC)cc1,-4,-4,-5,-2,0
C(C#CCCCCCCCCC[n+]1ccccc1)#CCCCCCCCCC[n+]1ccccc1,101*,100*,52*,1,?
FC(F)(F)c1nnc(Nc2ccc(Cl)cc2)s1,-29,2,-14,2,1
O=C(CN1CCCC1)N/N=C/c1c(O)ccc2ccccc12,.,.,11,-2,52*
Cc1nnc(SCC2=C(C(=O)O)N3C(=O)C(NC(=O)Cn4cnnn4)C3SC2)s1 (stereo unspecified),100*,100*,2,-1,-2
COc1ccc(C)c2sc(NC(=O)CCS(=O)(=O)c3ccccc3)nc12,-2,0,11,3,0
C/C(=N/Nc1ccc(C(=O)O)cc1)c1ccc2c(c1)Nc1ccccc1S2,-31,-7,.,.,5
O=C(NC(=S)Nc1ccc(Br)c(Cl)c1)C1CC1,49,-11,0,4,0
O=c1c2ccccc2c(-c2cccc(C(F)(F)F)c2)nn1-c1ccccc1,-14,-1,4,-3,0
Fc1ccc(NC(=S)NN=Cc2ccccc2Cl)cc1,86*,-4,.,.,-1
O=C1CN(CC(=O)N2CCOCC2)c2ccccc2O1,.,.,8,-3,.
C=CCN(CC=C)C(=S)NC(=O)c1ccc(C)c(Br)c1,-5,13,-6,3,296*
COc1ccc(NC(=O)C2CCN(c3cnccn3)CC2)cc1Cl,7,3,-1,-4,1
CN(Cc1c(F)cccc1Cl)C(=O)c1ccc(COc2ccccc2)cc1,100*,97*,-3,6,2
Cc1ccc(NCc2ccc(O)c3ncccc23)cc1,6,8,4,6,0
Cc1cc(C(=O)CCl)c(C)n1Cc1ccco1,8,15,8,25*,0
CC(C)c1ccc(C2C3=C(COC3=O)Nc3cc4c(cc32)OCO4)cc1 (stereo unspecified),8,3,58*,-5,0
CCCCCCCn1c(=O)c(C(=O)OC)c(N)c2ccccc21,-15,2,-1,1,245*
SMILES,Sa ugtP lethal,RN4220 kill,BJeLR lethal,SARS 3CLpro inh,PfHsp40 yeast
CS(=O)(=O)c1ccc2nc(NC(=O)c3ccc(NS(=O)(=O)c4ccc(F)c(F)c4)cc3)sc2c1,12,3,3,6,-2
CS(=O)(=O)c1ccc(C(O)C(CF)NC(=O)C(Cl)Cl)cc1 (stereo unspecified),100*,99*,.,.,.
Cc1nc2c(C)cccc2c(SC(=N)N)c1CC=C(Cl)Cl,2,1,-2,1,0
O=C(NC1CCCC1)c1ccc(Cn2c(=O)[nH]c3ccsc3c2=O)cc1,0,5,22,5,51*
O=C(NC(=S)NNC(=O)c1ccccc1O)c1ccccc1,15,28,9,4,0
Oc1c(N=Nc2ccccn2)ccc2ccccc12,-4,-3,61*,-1,?
COc1n[nH]c(C(=O)Nc2cc(Cl)ccc2Cl)c1[N+](=O)[O-],88*,90*,10,2,0
Cc1cccc(C2(c3cccc(C)c3)CC2C(=O)Nc2ccc([N+](=O)[O-])cc2O)c1 (stereo unspecified),100*,100*,15,4,1
O=C(O)c1cccc(NN=C2c3ccccc3-c3ccccc32)c1,38,15,-1,11,269*
CC1=C(C(=O)Nc2ccc(C(=O)N3CCN(c4ccccc4F)CC3)cc2)SCCO1,6,4,-16,0,0
CCc1cc(=O)oc2cc(OC(C)C(=O)NCCCn3ccnc3)ccc12 (stereo unspecified),1,5,4,0,0

# Compound activity: PubChem, several laboratories
